From PubChem BioAssay (EPA / NIEHS) come the findings set out here.

Each structure is given as a SMILES string. Inconclusive results are not listed. Calls of active or inactive are those of the source. The calls were made as follows: active = hit-call score of the fitted dose curve at least 0.9, where 1 is the maximum; inconclusive = response in the unintended direction; inactive = score below 0.9.

Broadly, the AC50 is the concentration at which the activity in the assay is half-maximal.

The nature of the test: ACEA_ER_80hr: ACEA Biosciences xCELLigence Real-Time Cell Analysis on Estrogen Receptor Agonism for Proliferation (AID 2282667). Particulars: T47D proliferation, impedance (xCELLigence), 80 h. The method in brief:
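Real-time electrical impedance tracked growth of the human breast line T47D, with the 80 h post-dosing value used. Dosing spanned eight 1:4 steps down from a 100 uM final top concentration, run in duplicate.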
On to `CC(C)(C)c1cccc(O)c1`, for which the compound was classed as inactive.

Take `CC(=O)OC/C=C(C)/C=C/C=C(C)/C=C/C1=C(C)CCCC1(C)C`: the compound was called inactive.

For `CCCCCCCCCC(=O)OCC`, the compound was classed as inactive.

As to `c1ccc(Sc2ccccc2)cc1`, the result was inactive.

Take `COc1cc(OC)c2ccc(=O)oc2c1`: the compound was classed as inactive.

`Brc1cc(Br)cc(Br)c1`: the compound was classed as inactive.

For `O=c1cc[nH]cc1`, the outcome was inactive.

On to `O=[N+]([O-])c1cc(N(CCO)CCO)ccc1NCCO`, for which the outcome was inactive.

Turning to `CCCCCCCC1CCCC1=O` (configuration not stated), the call was inactive.

`COc1ccccc1NC(=O)CC(C)=O`: the AC50 was 10300 nM (active).

For the compound `CCCCCCCC(=O)N(C)C`, the call was inactive.

On to `O=C(O)c1ccco1`, for which the call was inactive.

With `O=C(O)C(F)(F)OC(F)(F)C(F)(F)OC(F)(F)C(F)(F)C(F)(F)C(F)(F)F`, the result was inactive.

As to `NC(=O)NC(N)=O`, the result was inactive.

Regarding `C=CCOC(=O)/C=C\C(=O)OCC=C`, the call was inactive.

`O=Cc1ccccc1O`: the AC50 is 10700 nM (active).

For the compound `Nc1cc([N+](=O)[O-])ccc1C(=O)O`, the result was inactive.

On to `CC(C)COC(=O)c1ccccc1`, for which the call was inactive.

Turning to `O=C(Nc1cccc(Cl)c1)OCC#CCCl`, the call was inactive.

In the case of `CC(=O)OCC=C(C)CCC=C(C)CCC=C(C)C`, the compound was classed as inactive.

In the case of `CCCCCC1CCC(=O)O1` (configuration not stated), the compound was called inactive.

As for `CCCC(O)C(CC)CO` (configuration not stated), the compound was classed as inactive.

With `O=C(O)c1cc(C(=O)O)c(C(=O)O)cc1C(=O)O`, the compound was classed as inactive.

As to `C=CCCCCCCCCC(=O)OCC`, the compound was called inactive.

`CCCCN(CCCC)CCCCCCN(CCCC)CCCC`: the compound was classed as inactive.

On to `OC[C@@H](O)[C@H](O)[C@@H](O)[C@@H](O)CO`, for which the compound was classed as inactive.

On to `Cc1ccncc1`, for which the outcome was inactive.

As for `CC/C=C\CCOC(C)OCC` (configuration not stated), the compound was classed as inactive.

Turning to `COC(=O)C(C)Oc1ccc(Oc2ncc(C(F)(F)F)cc2Cl)cc1` (configuration not stated), the compound was classed as inactive.

As to `CC(C)(O)C(=O)c1ccc(OCCO)cc1`, the compound was classed as inactive.

As for `CC1=CCC(C(C)C)=CC1`, the result was inactive.

In the case of `COc1ccc(C(C)=O)cc1`, the AC50 was 26.7 nM (active).

Consider `NC(=O)c1c(Cl)cccc1Cl`, for which the AC50 is 168 nM (active).

In the case of `CCOC(=O)CC1(C)OCC(C)O1` (configuration not stated), the call was inactive.

As to `CC(CO)(CO)[N+](=O)[O-]`, the call was inactive.

`OCC(F)(OC(F)(F)C(F)(OC(F)(F)C(F)(F)C(F)(F)F)C(F)(F)F)C(F)(F)F` (configuration not stated): the result was inactive.

Take `NC(N)=S`: the AC50 is 1290 nM (active).
